# Screening data deposited in PubChem by Broad Institute.
# This excerpt belongs to a sample that is enriched for hits.
# IDE exosite inh: exo-site inhibitors of human IDE, primary screen, biochemical, fluorescence anisotropy, probe displacement; Insulin-degrading enzyme (Homo sapiens), P14735; purified IDE, FL-6b probe fluorescence polarization; active compounds read low; z-score at 20 µM; 17,000 tested, 6.3% active; AID 1259349, 2017;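 active means z-score of -3 or lower, meaning strong loss of probe binding signal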;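 further: His-tagged human IDE residues 42-1019 made in E. coli with 30 nM FL-6b probe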
# Target sequence (P14735 42-1019 limits assumed): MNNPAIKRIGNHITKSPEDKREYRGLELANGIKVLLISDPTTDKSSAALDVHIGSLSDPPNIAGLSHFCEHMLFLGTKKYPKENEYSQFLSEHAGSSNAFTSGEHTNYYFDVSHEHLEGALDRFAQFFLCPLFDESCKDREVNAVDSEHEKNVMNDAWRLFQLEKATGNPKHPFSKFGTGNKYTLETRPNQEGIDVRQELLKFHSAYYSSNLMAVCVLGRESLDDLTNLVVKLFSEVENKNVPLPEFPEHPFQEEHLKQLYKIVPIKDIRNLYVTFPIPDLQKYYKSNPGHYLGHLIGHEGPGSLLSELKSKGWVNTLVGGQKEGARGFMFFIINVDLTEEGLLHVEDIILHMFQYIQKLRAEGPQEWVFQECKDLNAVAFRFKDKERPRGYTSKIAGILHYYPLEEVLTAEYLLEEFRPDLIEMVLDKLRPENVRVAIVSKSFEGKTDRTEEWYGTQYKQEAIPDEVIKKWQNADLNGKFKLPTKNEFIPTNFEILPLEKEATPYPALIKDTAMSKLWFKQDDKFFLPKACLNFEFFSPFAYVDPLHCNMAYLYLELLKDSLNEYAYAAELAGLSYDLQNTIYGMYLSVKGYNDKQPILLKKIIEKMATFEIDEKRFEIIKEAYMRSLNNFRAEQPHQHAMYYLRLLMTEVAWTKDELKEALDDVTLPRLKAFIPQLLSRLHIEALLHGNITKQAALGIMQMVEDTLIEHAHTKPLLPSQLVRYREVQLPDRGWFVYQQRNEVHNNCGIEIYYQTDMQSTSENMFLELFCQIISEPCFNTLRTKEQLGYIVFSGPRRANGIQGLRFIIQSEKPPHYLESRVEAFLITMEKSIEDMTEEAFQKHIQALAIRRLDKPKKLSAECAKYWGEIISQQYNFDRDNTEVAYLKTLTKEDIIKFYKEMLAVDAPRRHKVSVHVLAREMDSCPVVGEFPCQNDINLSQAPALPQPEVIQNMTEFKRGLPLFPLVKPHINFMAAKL
# * marks the source's active call; other numbers are inactive results.
SMILES,IDE exosite inh
COc1ccc(C#Cc2ccc([C@H]3[C@@H](CO)N4CCCCN(C(=O)Cc5ccncc5)C[C@@H]34)cc2)cc1,-4.8*
N#Cc1cccc(-c2ccc([C@H]3[C@H](CO)N4CCCCN(C(=O)Cc5cccnc5)C[C@@H]34)cc2)c1,0.26
O=C(Cc1ccccn1)N1CCCCN2[C@@H](CO)[C@H](c3ccc(C#Cc4ccccc4)cc3)[C@@H]2C1,-7.3*
C/C=C/c1ccc([C@@H]2[C@H](CO)N3CCCCN(C(=O)Cc4cccnc4)C[C@@H]23)cc1,-0.6
O=C(Cc1ccccc1)N1CCCCN2[C@H](CO)[C@@H](c3ccc(C#Cc4ccccc4)cc3)[C@H]2C1,0.71
CC(C)CC#Cc1ccc([C@@H]2[C@@H](CO)N3CCCCN(C(=O)Cc4ccccn4)C[C@H]23)cc1,5.9
O=C(O)C[C@@H]1CC[C@H]2NC[C@H](O)COC[C@@H]2O1,0.27
O=C(Cc1ccccn1)N1CCCCN2[C@H](C1)[C@@H](c1ccc(Br)cc1)[C@@H]2CO,-0.067
O=C(Cc1ccncc1)N1CCCCN2[C@H](CO)[C@@H](c3ccc(C#Cc4ccccc4F)cc3)[C@H]2C1,-2.5
COc1ccc(C#Cc2ccc([C@@H]3[C@H]4CN(C(=O)Cc5cccnc5)CCCCN4[C@H]3CO)cc2)cc1,4.2
O=C(Cc1ccncc1)N1CCCCN2[C@H](CO)[C@H](c3ccc(-c4ccncc4)cc3)[C@@H]2C1,4.8
O=C(O)C[C@@H]1CC[C@H]2NC[C@@H](O)COC[C@@H]2O1,0.58
O=C(Cc1ccccc1)N1CCCCN2[C@H](CO)[C@H](c3ccc(C#CC4(O)CCCC4)cc3)[C@@H]2C1,1.7
O=C(Cc1ccccn1)N1CCCCN2[C@@H](CO)[C@@H](c3ccc(-c4ccc(F)cc4)cc3)[C@@H]2C1,1.7
O=C1CNC[C@@H]2[C@H](c3ccc(Br)cc3)[C@@H](CO)N12,0.7
O=C(Cc1ccccn1)N1CCCCN2[C@H](CO)[C@@H](c3ccc(C#Cc4ccccc4)cc3)[C@@H]2C1,-4.9*
N#Cc1ccc(-c2ccc([C@@H]3[C@H](CO)N4CCCCN(C(=O)Cc5ccccc5)C[C@@H]34)cc2)cc1,1.4
O=C(Cc1cccnc1)N1CCCCN2[C@H](CO)[C@H](c3ccc(/C=C/c4ccccc4)cc3)[C@H]2C1,-11*
O=C(Cc1ccccn1)N1CCCCN2[C@@H](CO)[C@H](c3ccc(Br)cc3)[C@@H]2C1,-0.37
COc1cccc(-c2ccc([C@@H]3[C@H](CO)N4CCCCN(C(=O)Cc5ccncc5)C[C@@H]34)cc2)c1,-3.9*
COc1ccc(C#Cc2ccc([C@@H]3[C@@H](CO)N4CCCCN(C(=O)Cc5ccncc5)C[C@@H]34)cc2)cc1,0.35
O=C(Cc1ccccn1)N1CCCCN2[C@H](CO)[C@@H](c3ccc(-c4ccccc4)cc3)[C@H]2C1,-0.097
O=C(Cc1ccncc1)N1CCCCN2[C@H](CO)[C@H](c3ccc(C#Cc4ccccc4F)cc3)[C@H]2C1,-4.2*
N#Cc1cccc(-c2ccc([C@H]3[C@@H](CO)N4CCCCN(C(=O)Cc5cccnc5)C[C@H]34)cc2)c1,-0.22
O=C(Cc1ccncc1)N1CCCCN2[C@H](CO)[C@@H](c3ccc(C#CC4(O)CCCC4)cc3)[C@@H]2C1,0.2
SMILES,IDE exosite inh
O=C(Cc1ccccc1)N1CCCCN2[C@@H](CO)[C@@H](c3ccc(-c4ccccc4)cc3)[C@@H]2C1,2.4
C/C=C/c1ccc([C@H]2[C@H](CO)N3CCCCN(C(=O)Cc4cccnc4)C[C@@H]23)cc1,-1.1
COc1cccc(-c2ccc([C@@H]3[C@@H](CO)N4CCCCN(C(=O)Cc5ccncc5)C[C@@H]34)cc2)c1,-2.3
COc1ccc(C#Cc2ccc([C@H]3[C@@H](CO)N4CCCCN(C(=O)Cc5cccnc5)C[C@@H]34)cc2)cc1,-2.3
O=C(Cc1ccccn1)N1CCCCN2[C@H](C1)[C@@H](c1ccc(-c3ccc(F)cc3)cc1)[C@@H]2CO,4.4
COc1ccc(C#Cc2ccc([C@H]3[C@@H](CO)N4CCCCN(C(=O)Cc5cccnc5)C[C@H]34)cc2)cc1,-1.3
O=C(Cc1ccccn1)N1CCCCN2[C@@H](CO)[C@H](c3ccc(-c4ccccc4)cc3)[C@@H]2C1,1.9
C/C=C/c1ccc(C2[C@@H]3CN(C(=O)c4cnccn4)C[C@H]2N3)cc1 (stereo partly drawn),-0.29
O=C1CNC[C@@H]2[C@@H](c3ccc(Br)cc3)[C@H](CO)N12,1.4
Cc1ccccc1-c1ccc([C@H]2[C@@H](CO)N3CCCCN(C(=O)Cc4ccccn4)C[C@H]23)cc1,-14*
COc1cccc(-c2ccc([C@H]3[C@H](CO)N4CCCCN(C(=O)Cc5ccncc5)C[C@@H]34)cc2)c1,-1.5
O=C(Cc1cccnc1)N1CCCCN2[C@H](C1)[C@@H](c1ccc(/C=C/c3ccccc3)cc1)[C@@H]2CO,-9.2*
O=C(Cc1ccccn1)N1CCCCN2[C@@H](CO)[C@H](c3ccc(-c4ccc(F)cc4)cc3)[C@@H]2C1,2.5
O=C(Cc1cccnc1)N1CCCCN2[C@H](CO)[C@@H](c3ccc(C#CC4CCCC4)cc3)[C@H]2C1,1.5
COc1ccc(C#Cc2ccc([C@@H]3[C@H](CO)N4CCCCN(C(=O)Cc5ccncc5)C[C@@H]34)cc2)cc1,3.8
COc1ccc(C#Cc2ccc([C@H]3[C@H](CO)N4CCCCN(C(=O)Cc5cccnc5)C[C@@H]34)cc2)cc1,-1.4
COc1ccc(C#Cc2ccc([C@@H]3[C@H](CO)N4CCCCN(C(=O)Cc5cccnc5)C[C@@H]34)cc2)cc1,4.6
O=C(Cc1ccncc1)N1CCCCN2[C@H](C1)[C@@H](c1ccc(C#CC3(O)CCCC3)cc1)[C@@H]2CO,1.1
O=C(Cc1cccnc1)N1CCCCN2[C@H](CO)[C@@H](c3ccc(/C=C/c4ccccc4)cc3)[C@@H]2C1,-8.8*
COc1ccc(C#Cc2ccc([C@H]3[C@@H](CO)N4CCCCN(C(=O)Cc5ccncc5)C[C@H]34)cc2)cc1,0.97
O=C(Cc1ccncc1)N1CCCCN2[C@@H](CO)[C@@H](c3ccc(C#Cc4ccccc4F)cc3)[C@@H]2C1,-5.4*
O=C(Cc1cccnc1)N1CCCCN2[C@@H](CO)[C@@H](c3ccc(C#CC4CCCC4)cc3)[C@@H]2C1,0.5
O=C(Cc1ccccc1)N1CCCCN2[C@H](CO)[C@@H](c3ccc(C#Cc4ccccc4)cc3)[C@@H]2C1,-1.3
O=C(Cc1ccccn1)N1CCCCN2[C@H](C1)[C@@H](c1ccc(-c3ccccc3F)cc1)[C@@H]2CO,-4.5*
O=C(Cc1ccccn1)N1CCCCN2[C@H](C1)[C@H](c1ccc(-c3ccccc3)cc1)[C@@H]2CO,-2.4
SMILES,IDE exosite inh
Cc1ccccc1-c1ccc([C@@H]2[C@H](CO)N3CCCCN(C(=O)Cc4ccccn4)C[C@@H]23)cc1,-16*
O=C([C@H]1N[C@H]2c3cccc(=O)n3C[C@H]2[C@@H]1CO)N1CCCCC1,0.87
COc1ccc(C#Cc2ccc([C@@H]3[C@@H](CO)N4CCCCN(C(=O)Cc5ccccc5)C[C@@H]34)cc2)cc1,1.5
N#Cc1cccc(-c2ccc([C@H]3[C@H]4CN(C(=O)Cc5ccccc5)CCCCN4[C@H]3CO)cc2)c1,2.1
COc1ccccc1CN1[C@H](CO)[C@@H](c2ccccc2)C12CN(C(=O)Cc1ccccc1)C2,2.2
O=C(Cc1ccncc1)N1CCCCN2[C@@H](CO)[C@@H](c3ccc(C#CC4(O)CCCC4)cc3)[C@@H]2C1,2.8
C/C=C/c1ccc(C2[C@@H]3CN(C(=O)CN(C)C)C[C@H]2N3)cc1 (stereo partly drawn),0.55
